Screening results from PubChem BioAssay.
This is a sample that favours compounds with a hit; in the whole collection about 5.1% have one here.
KCC2 mod = KCC2 (human) Cl- transport modulation; KCC2 cells, thallium flux FluoZin-2 fluorescence; AID 1456; B-score of Tl+ flux slope (higher = more flux/activation; lower = inhibition) at 10 µM; 190,000 compounds, 2.2% hits;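 active = thallium flux slope and its plate-corrected score both differing from the plate sample mean at a set confidence after two filtering rounds, in either direction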;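 note: slope of fluorescence scaled to starting intensity during 10 to 20 s after thallium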
S1P4 agonist = agonists of human S1P4 receptor. O95977. S1P4-expressing cell line, agonist reporter assay. activation, % at 4.98 µM. 220,000 compounds, 0.35% hits. AID 1509; in the data active = activation above about 11%;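 note: 0% = DMSO vehicle and 100% = reference agonist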
S1P4 antag = antagonists of human S1P4 receptor; O95977; S1P4-expressing cells, antagonist mode, reporter read-out; inhibition, % at 4.98 µM; 220,000 compounds, 0.26% hits; AID 1510; in the data active = inhibition above about 29%;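 note: 0% = wells stimulated with agonist and 100% = vehicle wells without agonist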
RAM network inh = blocks the yeast RAM network | S. cerevisiae dse1pr::URA3 reporter, 5-FOA growth OD615, 2 d; analog-sensitive cbk1-as2 kinase mutant strain | inhibition, % at 50 µM | 190,000 compounds, 1.8% hits | AID 868;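 active = inhibition above a set limit, 3 SD over mean compound inhibition, cut at about 8.4% in these data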;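 note: 0% = DMSO-only wells with no growth and 100% = 10 µM 1-NA-PP1 full growth; inhibition rescues growth on 5-FOA so higher OD means more RAM inhibition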
ROMK mod = modulates human ROMK potassium channel activity; P48048; Tet-inducible ROMK, thallium flux fluorescence; actives lie on both sides; B-score at 10 µM; 130,000 compounds, 2% hits;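 active = signal ratio slope over the read window, or its plate-corrected B-score, at least 3 SD from the plate mean, either direction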;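 note: B-score of the F/F0 ratio slope over 7 to 12 s after thallium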
Target sequence (P48048 whole entry, looked up): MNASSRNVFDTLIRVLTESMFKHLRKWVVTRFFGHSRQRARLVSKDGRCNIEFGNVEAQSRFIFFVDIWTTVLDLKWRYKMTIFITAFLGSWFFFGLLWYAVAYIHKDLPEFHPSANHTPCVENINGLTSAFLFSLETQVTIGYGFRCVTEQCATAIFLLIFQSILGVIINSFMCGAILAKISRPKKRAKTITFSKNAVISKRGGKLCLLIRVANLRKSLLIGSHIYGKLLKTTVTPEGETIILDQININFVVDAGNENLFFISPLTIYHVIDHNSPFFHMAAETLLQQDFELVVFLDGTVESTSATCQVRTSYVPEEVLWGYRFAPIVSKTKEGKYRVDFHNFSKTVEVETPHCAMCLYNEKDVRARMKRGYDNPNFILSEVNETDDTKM
S1P3 antagonist = blocks the human S1P3 receptor; Q99500; CHO S1P3 NFAT-BLA reporter, FRET fluorescence, antagonist mode; inhibition, % at 4.98 µM; 170,000 compounds, 0.27% hits;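 active = inhibition above the plate cutoff, the mean inhibition of test wells on that plate plus 3 SD, cut at about 28% in these data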;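 note: cells challenged with S1P at its EC80 of 0.8 µM; blue over green emission ratio from cleaved BLA substrate after 4 h stimulation; 0% = S1P-stimulated wells and 100% = unstimulated DMSO-only wells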
Numbers without * were called inactive; · = no result given.

SMILES	KCC2 mod	S1P4 agonist	S1P4 antag	RAM network inh	ROMK mod	S1P3 antagonist
Cc1noc(C)c1COC(=O)c1ccc2c(c1)OCO2	0.0103	2.1	6.5	0.9	-0.704	-9.8
Cc1cc(C)c(C#N)c(SCc2nnc(-c3ccccc3[N+](=O)[O-])o2)n1	-1.62	2.3	-6.6	11.3*	-1.16	9.9
CCCCN(CC)C(=O)c1ccc(Cl)cc1	-1.11	2.1	-4.9	-0.1	0.111	-13.7
CCOC(=O)C1=NNC2(c3ccc(Cl)cc3)C(=O)N(c3ccc(C)cc3)C(=O)C12 (centres undefined)	0.152	-1.6	-25.1	11.2*	·	-4.5
CC(=O)c1sc(NC(=O)C2(F)C(F)(F)C(F)(F)C(F)(F)C(F)(F)C2(F)F)nc1C	-1.73	0.5	-1.7	0.4	·	76.1*
O=C(NC1CCCc2ccccc21)C12CC3CC(CC(O)(C3)C1)C2 (centres undefined)	-0.058	0.4	-14.4	0.0	0.0388	-12.5
Cc1cc(OC(=O)c2ccco2)c2c(C)cc(=O)oc2c1	-0.498	-0.4	-10.5	0.2	-0.239	·
c1ccc(-n2nnnc2NC2CCCCC2)cc1	·	-0.8	-6.0	1.8	·	·
CCCCCCCCNc1ncnc2ccccc12	·	0.3	-3.5	0.0	-0.994	·
C/C(=N\NC(=S)Nc1ccccc1C)C1Cc2ccccc2C(=O)O1 (centres undefined)	2.63	-0.2	3.5	·	·	12.5
Cc1cc(Nc2ccc(Cl)cc2)nc(NCc2ccccc2)n1	-0.361	-1.1	-8.2	8.4*	0.073	-0.9
O=c1c2cc(Br)ccc2nc(-c2cccc(C(F)(F)F)c2)n1O	24.2*	0.9	7.5	0.3	3.69*	·
CCCn1c(O)c(N=NC(=O)c2ccco2)c2ccccc21	18.4*	2.1	-15.0	0.9	-0.589	-10.5
CCOc1ccc(CC(=O)NNC(=O)/C=C/C(=O)O)cc1	0.234	0.7	3.8	·	·	5.9
CN(C)CCNC=C(C(=O)Nc1ccc(Cl)cc1Cl)C(=O)Nc1ccc(Cl)cc1Cl	·	-4.1	-6.5	9.0*	·	·
CCCOc1ccc(/C(O)=C2/C(=O)C(=O)N(CCN(C)C)C2c2ccncc2)cc1 (centres undefined)	0.0468	36.2*	-2.8	·	0.939	·
COc1ccccc1NC(=O)c1ccc(NS(=O)(=O)c2cccc3cccnc23)cc1	1.79	1.1	-13.1	6.8	·	2.7
COc1cc(-c2nnc(SCC(=O)OC3CCCCC3)o2)cc(OC)c1OC	-0.00894	-0.3	-31.0	9.0*	·	-1.1
Fc1ccc(C(c2nnnn2Cc2cccs2)N2CCN(C3CCCCC3)CC2)cc1 (centres undefined)	0.291	-0.6	2.5	0.5	-5.75*	-7.7
CCC(CC)NCc1ccc2c(c1)c1ccccc1n2CC	1.26	2.0	-5.2	1.5	-1.36	-5.5
CCNc1nc(OC)nc(Oc2ccc(C(=O)OC)cc2)n1	-0.377	3.4	-26.7	0.7	·	·
O=C(N/N=C\c1cc(Br)c(Br)o1)c1cncc(Br)c1	16.3*	1.9	-13.9	6.3	·	3.9
Fc1ccc(CSc2ncnc3scc(-c4ccccc4)c23)cc1	-0.193	1.2	-21.4	10.3*	·	-1.4
Cc1cccc[n+]1CCCCCCCCCC[n+]1ccccc1C	-0.0889	1.1	-6.6	1.5	0.306	-7.5
O=C(c1cnn(-c2ccccc2)c1)c1ccc2ccccc2c1O	·	-2.4	-15.8	10.4*	·	·
SMILES	KCC2 mod	S1P4 agonist	S1P4 antag	RAM network inh	ROMK mod	S1P3 antagonist
CS(=O)(=O)N(Cc1ccc(C(=O)NCc2ccco2)cc1)c1ccccc1	-0.379	-3.8	28.9	1.6	·	26.8
CCCCNC(=O)CSc1nc(N)c(C(=O)Nc2ccc(OC)cc2)s1	-1.27	0.4	4.3	·	·	-4.1
Nn1c(-c2ccc(O)cc2)nnc1-c1ccc(O)cc1	·	0.5	-4.2	·	·	-7.7
CC1CCN(C(=S)c2ccc(N(C)C)cc2)CC1	0.0488	-0.2	-7.4	0.0	0.0923	2.0
S=C(Nc1cccc(Br)c1)c1ccccc1	3.65*	-1.3	-21.2	-0.5	-1.58	-3.1
Cn1cnnc1SCC(=O)c1cc2ccccc2oc1=O	0.618	-1.6	-9.1	0.4	·	-68.8
Cc1nc2sccn2c(=O)c1CCN1CCC(=C(c2ccc(F)cc2)c2ccc(F)cc2)CC1	-0.708	0.0	-1.1	-0.4	·	-2.2
COc1cccc(NC(=O)CSc2ncnc3c2cnn3Cc2ccccc2)c1	0.229	3.2	-9.8	8.4*	-0.889	·
Cn1c(Cn2c(=O)sc3ccccc32)nnc1SCC(=O)Nc1ccccc1F	-0.785	0.4	-11.7	-0.6	·	99.1*
CCOCc1c(C(=O)NC2=Nc3ccccc3NC(CC)=C2C(=O)OCC)oc2ccccc12	-0.89	-0.4	18.0	10.3*	-1.45	-5.5
COc1ccc(-c2cc(C(F)(F)F)nc(NCc3cccs3)n2)cc1	-0.495	0.6	-15.5	5.6	0.419	9.1
Cc1ccc(OCCNC(=O)c2cc(C(=O)NCCOc3ccc(C)cc3)cc([N+](=O)[O-])c2)cc1	1.52	1.4	-8.7	8.9*	-1.14	7.8
COCCNC(=S)N/N=C(\C)c1ccc(OC)cc1	-0.0879	1.0	5.0	0.0	-0.414	-6.7
COc1nc(NCCN2CCOCC2)nc(Nc2ccccc2)n1	-0.00215	-2.2	-17.2	0.7	·	-11.9
CC1CC2=C(C(=O)O1)C(c1ccc(Cl)cc1)Nc1ccccc1N2 (centres undefined)	0.227	0.7	-55.6	1.2	·	0.0
COC(=O)c1sc(-c2ccccc2)cc1NC(=O)c1ccc(OC)cc1	0.787	-0.6	6.6	8.7*	0.146	-5.5
O=C1c2ccccc2NC(c2ccc([N+](=O)[O-])cc2)N1O (centres undefined)	-0.242	-0.9	-12.1	-1.4	-2.24	3.0
O=C(Nc1ccccc1Cl)C1CC(=O)n2c(nc3ccccc32)N1 (centres undefined)	-0.279	-1.7	-2.3	5.3	0.211	3.3
Cc1ccc(C(=O)Nc2nc(-c3ccccc3)c(-c3ccccc3)o2)cc1	31.1*	3.2	-13.2	3.6	1.08	3.4
COc1ccc(OC)c(NC(=O)CSc2nnc(C)n2Cc2ccccc2)c1	·	0.5	-18.0	9.2*	·	-14.8
COC(=O)CSc1ncnc2scc(-c3ccccc3)c12	-1.68	1.5	16.7	·	·	1.7
CCC(C)c1ccc(NC(=O)COc2c(F)c(F)c(C(F)(F)F)c(F)c2F)cc1 (centres undefined)	0.367	-1.2	-5.3	10.3*	·	-9.4
CCOc1ccc(/C=N/OCC(=O)Nc2ccc(OCc3ccccc3)cc2)cc1OC	1.09	-0.3	-10.1	11.3*	-0.709	3.2
COC(=O)c1ccc(C2N=C(c3cccs3)CC(c3ccccc3O)N2)cc1 (centres undefined)	1.09	0.6	23.7	0.8	-0.809	3.3
COc1cccc(-c2nc(-c3ccc4c(c3)-c3ccccc3S4(=O)=O)c(-c3ccccc3)[nH]2)c1OC	0.982	0.7	-8.7	9.2*	·	·
O=C(Cc1cccs1)NCCSc1c(-c2ccc(Cl)cc2)[nH]c2ccccc12	-0.205	-0.4	4.7	8.9*	0.0454	22.7
CC(=O)Nc1ccc(C(F)(F)F)cc1Cl	0.303	0.4	-7.7	·	·	3.0
